From PubChem BioAssay
Hits are enriched below; roughly 2.5% of the tested compounds scored in any of these assays.
Cruzain inh Det – qHTS Assay for Promiscuous and Specific Inhibitors of Cruzain (with detergent) | Cruzipain (Trypanosoma cruzi), P25779 | 0.43% of 200,000 active | AID 1478, 2009 | Potency, µM, usual class: inhibitors | purified cruzain, Z-FR-AMC fluorescence, 0.01% Triton; also: nearly all actives have a fitted effect of over 40% in size
Target sequence (P25779 123-467 limits assumed): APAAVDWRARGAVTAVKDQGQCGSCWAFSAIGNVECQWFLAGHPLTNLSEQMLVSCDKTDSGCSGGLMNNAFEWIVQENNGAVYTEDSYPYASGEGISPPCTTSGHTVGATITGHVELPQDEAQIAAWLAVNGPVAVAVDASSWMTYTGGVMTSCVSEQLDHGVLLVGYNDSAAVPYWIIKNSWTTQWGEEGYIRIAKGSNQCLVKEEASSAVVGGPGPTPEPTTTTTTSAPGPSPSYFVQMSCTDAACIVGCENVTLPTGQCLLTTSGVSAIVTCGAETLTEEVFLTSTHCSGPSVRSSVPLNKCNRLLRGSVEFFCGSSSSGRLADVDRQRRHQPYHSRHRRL
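Read-out: AMC fluorescence (360 nm excitation, 450 nm emission), four reads over 2 min, first-to-third difference used. Conditions: cruzain 1.5 nM, Z-FR-AMC 2 uM, pH 5.5 acetate, 5 mM DTT, 0.01% Triton X-100.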
Cruzain noTriton – qHTS Assay for Promiscuous and Specific Inhibitors of Cruzain (without detergent). Cruzipain (Trypanosoma cruzi), P25779. purified cruzain, Z-FR-AMC fluorescence, no detergent. Potency, µM, most hits filed as inhibitors. 2.3% of 200,000 active; also: nearly all actives have a fitted effect of over 40% in size
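Purified cruzain at 1.5 nM, pre-incubated 15 min with compound at room temperature in 100 mM sodium acetate pH 5.5, 5 mM DTT, 0.00005% Triton X-100. Reaction started with 2 uM Z-FR-AMC; AMC fluorescence increase over 60 s gives rate.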
A number is an active result. Calls follow the shape of the dose curve; as a rule, active = well fitted curve in the direction sought with a large enough effect; inconclusive = small, poorly fitted or top-dose-only effect, or another doubt; inactive = no such curve, though single readings can be large; an effect the other way counts as inactive or inconclusive.

Screening COc1ccc(Br)cc1/C=N/NC(=O)CNC(=O)/C=C/c1ccccc1 returned Cruzain inh Det inactive and Cruzain noTriton inconclusive.
`CCC[C@@H]1C[C@@]1(CCC)C(NP(=O)(c1ccccc1)c1ccccc1)c1ccc(Cl)cc1` (stereo partly specified) gave Cruzain inh Det inactive and Cruzain noTriton inactive.
COc1cc(OC)c2c(-c3cccc(-c4ccc(C(C)=O)cc4)c3)cc(=O)oc2c1 was read as Cruzain inh Det inactive and Cruzain noTriton inconclusive.
Screening Cc1ccc(-c2noc(CN(C3CCCCC3)S(=O)(=O)c3ccc(C)cc3)n2)cc1 returned Cruzain inh Det inactive and Cruzain noTriton inactive.
For c1ccc(C2=NN[C@@H]3c4ccccc4-c4ccccc4N3C2)cc1 the results were Cruzain inh Det inactive and Cruzain noTriton inactive.
For CCCc1cc(=O)oc2c(CN3CCCC3)c(O)c(Cl)cc12 the results were Cruzain inh Det 32µM and Cruzain noTriton inconclusive.
Cc1nc2nc(SCC(=O)Nc3cccc(Cl)c3)nn2c(C)c1Cc1ccccc1 was read as Cruzain inh Det inactive and Cruzain noTriton inactive.
Screening Cc1ccc(C)n1-c1nnc(N2CCCC(C(=O)NCc3cccc(Cl)c3)C2)s1 (stereo unspecified) returned Cruzain inh Det inactive and Cruzain noTriton inactive.
`COc1cccc(NS(=O)(=O)c2ccc3[nH]cc(C(=O)NC4CCCCC4)c(=O)c3c2)c1` gave Cruzain inh Det inactive and Cruzain noTriton inactive.
C=CCn1c(SCc2cc(C(C)=O)ccc2OCC)nc2ccccc2c1=O was read as Cruzain inh Det 14µM and Cruzain noTriton inconclusive.
Screening CCNC(=O)C1CCN(c2nnc(C)c3c(C)n(-c4ccc(OC)cc4)nc23)CC1 returned Cruzain inh Det inactive and Cruzain noTriton inactive.
For Cc1ccc(C)c(CN2C(=O)c3ccccc3S(=O)(=O)c3ccc(C(=O)NCCc4ccc(Cl)cc4)cc32)c1 the results were Cruzain inh Det inactive and Cruzain noTriton 10µM.
Screening COc1ccc(CNc2ncnc3c2c(-c2ccccc2)cn3-c2ccccc2)cc1 returned Cruzain inh Det inactive and Cruzain noTriton inactive.
Screening COc1cc(C2C(C#N)=C(N)Oc3c2ccc2ccccc32)ccc1OCC(=O)Nc1cccc(C)c1 (stereo unspecified) returned Cruzain inh Det inactive and Cruzain noTriton 7.94µM.
For COc1ccccc1CN(Cc1cc2cc(C)ccc2[nH]c1=O)Cc1nnnn1Cc1ccco1 the results were Cruzain inh Det inactive and Cruzain noTriton inactive.
For NS(=O)(=O)c1cc2c(cc1Cl)=NC(CCC(=O)O)=NS=2(=O)O the results were Cruzain inh Det inactive and Cruzain noTriton inactive.
O=C(/C=C/Nc1ccc([N+](=O)[O-])cc1)c1ccc(Br)cc1 was read as Cruzain inh Det inactive and Cruzain noTriton 20µM.
Screening COc1ccc(/C=C/C(=O)Nc2cc(C)nn2-c2nc3ccccc3n2Cc2cccc([N+](=O)[O-])c2)cc1 returned Cruzain inh Det inactive and Cruzain noTriton 7.94µM.
Screening CC/C=C\C/C=C\C/C=C\C/C=C\C=C\C(O)CCCC(=O)O (stereo unspecified) returned Cruzain inh Det inactive and Cruzain noTriton inactive.
For COC(=O)c1ccc(C(NC(=O)OCc2ccccc2)/C(=C/[C@@H](C)C(=O)NCC2CC2)c2cccnc2)cc1 (stereo partly specified) the results were Cruzain inh Det inactive and Cruzain noTriton inconclusive.
`O=C(Cn1cc2c(n1)CCCC2)Nc1cc(C(F)(F)F)ccc1Cl` gave Cruzain inh Det inactive and Cruzain noTriton inactive.
`Cc1cc(C)cc(N2C(=O)CSC23C(=O)N(CC(=O)Nc2ccc(F)cc2F)c2ccccc23)c1` (stereo unspecified) gave Cruzain inh Det inactive and Cruzain noTriton inactive.
CC(C)C[C@@H]1NC(=O)[C@H](C(C)C)NC(=O)c2cc([N+](=O)[O-])cc(I)c2NCC[C@@H](C(N)=O)NC1=O was read as Cruzain inh Det 14.1µM and Cruzain noTriton inactive.
`O=C(NCc1ccco1)c1ccc2c(c1)N(Cc1ccc(Cl)cc1)C(=O)c1ccccc1S2(=O)=O` gave Cruzain inh Det inactive and Cruzain noTriton 25µM.
COc1ccc2cc(CN(CCc3ccccc3)Cc3nnnn3Cc3ccco3)c(=O)[nH]c2c1 was read as Cruzain inh Det inactive and Cruzain noTriton inactive.
For O=C(N/N=C/c1ccc(-c2cccc(C(F)(F)F)c2)o1)c1ccccc1Br the results were Cruzain inh Det inactive and Cruzain noTriton inactive.
Screening COc1ccc(-c2cc(C(=O)Nc3ccccc3SC)no2)cc1 returned Cruzain inh Det inactive and Cruzain noTriton 5µM.
Screening O=C(O)c1cccc(OCCO)c1 returned Cruzain inh Det inactive and Cruzain noTriton inactive.
For O=C(Cn1c(C(=O)N2CCc3ccccc3C2)cc2sccc21)c1ccccc1 the results were Cruzain inh Det inactive and Cruzain noTriton 25µM.
For Cc1cccnc1Nc1nc(-c2ccc(O)cc2)cs1 the results were Cruzain inh Det inactive and Cruzain noTriton inactive.
`Cc1ccc2nc(NC(=O)c3cccc(-c4cc5ccccc5oc4=O)c3)sc2c1` gave Cruzain inh Det inactive and Cruzain noTriton 10µM.
`Cc1cccc(NC(=S)N/N=C/c2cccc([N+](=O)[O-])c2)c1` gave Cruzain inh Det inactive and Cruzain noTriton inactive.
Screening COc1ccc(-c2nnc(-c3cc4ccccc4oc3=O)o2)cc1 returned Cruzain inh Det inactive and Cruzain noTriton 16µM.
O=C(O)CCC(=O)NNC(=O)c1ccc(Br)cc1 was read as Cruzain inh Det inactive and Cruzain noTriton inactive.
For COc1cccc2c1CCC1=CC(=O)CC[C@@]12C the results were Cruzain inh Det inactive and Cruzain noTriton inactive.
Cc1ccc(NC(=O)CN2C(=O)/C(=C\c3cccs3)SC2=S)cc1 was read as Cruzain inh Det inactive and Cruzain noTriton 5µM.
`COc1cc(NCCCCCCCN)c2ncccc2c1` gave Cruzain inh Det inactive and Cruzain noTriton 16µM.
COCCNc1ccnc(-c2ccccc2C(F)(F)F)n1 was read as Cruzain inh Det inactive and Cruzain noTriton inactive.
Screening CCOc1cc(/C=C(/C#N)C(=O)Nc2ccc(O)cc2)cc(Br)c1O returned Cruzain inh Det inactive and Cruzain noTriton inactive.
`COC(=O)c1ccccc1NC(=O)c1cc2sccc2n1C` gave Cruzain inh Det inactive and Cruzain noTriton inactive.
For COC(=O)C(NC(=O)CCc1c(C)nc2c(-c3ccccc3)c(C)nn2c1C)C(C)C (stereo unspecified) the results were Cruzain inh Det inactive and Cruzain noTriton inconclusive.
`O=C1c2cccc([N+](=O)[O-])c2C(=O)N1c1ncn[nH]1` gave Cruzain inh Det inactive and Cruzain noTriton inactive.
`COc1ccc(NC(=O)CSc2nc3ccccc3c3nc4ccccc4n23)cc1` gave Cruzain inh Det inactive and Cruzain noTriton inactive.
C[C@@H](N=C(N)N)C(=O)O was read as Cruzain inh Det inactive and Cruzain noTriton inactive.
O=C(COCc1cc(-c2ccc(F)cc2)on1)Nc1cc(F)ccc1F was read as Cruzain inh Det inactive and Cruzain noTriton inactive.
For c1ccc(C2=Nc3ccccc3OC2)cc1 the results were Cruzain inh Det inactive and Cruzain noTriton inactive.
For CCCN(Cc1cccs1)C(=O)Nc1cc(Cl)ccc1C the results were Cruzain inh Det inactive and Cruzain noTriton inactive.
For CCOC(=O)c1cnn(-c2nc(SC)nc3sc4c(c23)CCC4)c1N the results were Cruzain inh Det inactive and Cruzain noTriton 7.9µM.
For O=C(NCCC1=CCCCC1)c1ccc2c(c1)N(Cc1ccc(F)cc1)C(=O)c1ccccc1S2(=O)=O the results were Cruzain inh Det inactive and Cruzain noTriton inconclusive.
